High-throughput results (PubChem BioAssay)
An excerpt weighted towards active compounds, which were near 19% of everything screened.
KB-3-1 cytotox: KB-3-1 parental cell cytotoxicity. Potency, µM (top dose mostly 46.1 µM), actives largely listed as cytotoxic. AID 1347075. 1.4% of 400,000 active. KB-3-1 viability, CellTiter-Glo ATP luminescence, 72 h; further: nearly all actives have a fitted effect of over 60% in size
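Viability of parental KB-3-1 cells, measured by CellTiter-Glo luminescence, followed a 72 h incubation at 37 °C with pinned compounds in phenol-red-free DMEM containing 10% FBS.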
KB-V1 cytotox: kills drug-selected multidrug resistant KB-V1 cells; Potency, µM (titrated, usually from 46.1 µM), most hits filed as cytotoxic; 3.4% of 400,000 active; AID 1347076; KB-V1 MDR cells viability, CellTiter-Glo, 72 h; further: nearly all actives have a fitted effect of over 60% in size
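Luminescent ATP read-out (CellTiter-Glo, 10 min) measures survival of drug-selected KB-V1 MDR cells after 72 h, 37 degrees C compound exposure. Medium: phenol-red-free DMEM, 10% FBS. Values from fitted concentration-response curves.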
DT40 TDP1 no CPT: qHTS for Inhibitors of human tyrosyl-DNA phosphodiesterase 1 (TDP1): qHTS in cells in absence of CPT; DT40 Tdp1-/- hTDP1 cells, no CPT, ATP luminescence, 48 h; Potency, µM (titrated, usually from 46.2 µM), actives largely listed as inhibitors; 15% of 420,000 active; AID 686978, 2013; further: nearly all actives have a fitted effect of over 55% in size
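Growth kinetics read by CellTiter-Glo luminescence after ≥48 hr at 37 °C. Cells: DT40 Tdp1-/- stably carrying human TDP1, 400 per well, compound exposure in the absence of CPT (DMSO vehicle).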
TDP1 cell CPT: growth inhibition of DT40 Tdp1-/-;hTDP1 cells with camptothecin (screen for TDP1 inhibitors); Potency, µM (series often up to 46.2 µM), actives largely listed as inhibitors; 12% of 420,000 active; chicken DT40 Tdp1-/-;hTDP1 cells + 20 nM CPT, ATP luminescence, 48 h; further: nearly all actives have a fitted effect of over 55% in size
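Chicken DT40 Tdp1-/- cells stably complemented with human TDP1 were seeded at 400 cells/well in medium containing 20 nM camptothecin, exposed to pin-transferred compounds, and grown at 37 °C for at least 48 hr. Viability was read as ATP luminescence.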
HT1080NT lethal: kills 2HG-producing HT-1080-NT fibrosarcoma cells; HT-1080-NT fibrosarcoma viability, CellTiter-Glo ATP luminescence, 48 h; Potency, µM (highest dose often 46.1 µM), hits mostly cytotoxic; 1.6% of 360,000 active;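 further: NT is the 2HG producing partner of a matched IDH1 knockdown line; nearly all actives have a fitted effect of over 55% in size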
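HT-1080-NT fibrosarcoma cells (2HG-overproducing), 750 cells/well in RPMI with 5% FBS, dosed after 2 h and incubated 48 h at 37C. CellTiter-Glo luminescence normalized to DMSO and no-cell wells; concentration-response curves fitted and classed.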
HT1080 IDH1KD tx: toxicity to HT-1080 IDH1 knockdown cells (counter line); 2% of 360,000 active; AID 686971; HT-1080 IDH1 knockdown viability, ATP luminescence, 48 h; Potency, µM (doses to about 46.1 µM), actives largely listed as cytotoxic
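HT-1080-IDH1KD cells (IDH1 knocked down), 750/well in RPMI with 5% FBS, treated with compound 48 h at 37 degrees C. Viability by CellTiter-Glo luminescence, normalised to DMSO and no-cell wells; concentration-response curves classed.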
Large screens that a line does not name were inactive. The call rests on the fitted dose curve; in most records, active means well fitted curve in the direction sought with a large enough effect; inconclusive means small, poorly fitted or top-dose-only effect, or another doubt; inactive means no such curve, though single readings can be large; an effect the other way counts as inactive or inconclusive.

C=CCNCCCOc1ccc(Cl)cc1Br	DT40 TDP1 no CPT inconclusive, TDP1 cell CPT inconclusive
COc1cc(CN2CCC(N3CCC(C(=O)N4CCCC4)CC3)CC2)cc2c1OCO2	DT40 TDP1 no CPT inconclusive
CCOC(=O)C1(C)CCN1C(=O)c1ccc(C(=O)OC)cc1 (stereo not given)	KB-V1 cytotox inconclusive, TDP1 cell CPT inconclusive
CCOc1ccc(CCNC(=O)CSCc2ccc(C)cc2)cc1OCC	DT40 TDP1 no CPT inconclusive, TDP1 cell CPT inconclusive
COc1cc(C(=S)N2CCOCC2)cc(Br)c1OS(=O)(=O)c1ccccc1	DT40 TDP1 no CPT inconclusive, TDP1 cell CPT inconclusive
CS(=O)(=O)Nc1ccc(N2CCN(c3ccc(C(F)(F)F)cn3)CC2)nc1	DT40 TDP1 no CPT inconclusive, TDP1 cell CPT inconclusive, HT1080 IDH1KD tx inconclusive
CC(=O)NC1C(OCc2ccccc2)OC2COC(C)(C)OC2C1O (stereo not given)	none
O=C(Nc1cccc(Cl)c1)OCCN1CCN(Cc2ccccc2)CCC1=O	KB-V1 cytotox inconclusive, DT40 TDP1 no CPT 18µM, TDP1 cell CPT inconclusive
CCC(C)c1ccc(NC(=S)NC(C)C2CCCO2)cc1 (stereo not given)	DT40 TDP1 no CPT 26µM
O=C1c2ccc(-c3ccc(Cl)c(C(F)(F)F)c3)cc2S(=O)(=O)c2cccc(C(=O)N3CCN(c4ccc(Cl)cn4)CC3)c21	DT40 TDP1 no CPT 13µM, TDP1 cell CPT inconclusive
O=C(NNC(=S)NC1CCCCC1)c1ccc2c(c1)OCO2	DT40 TDP1 no CPT 18.4µM, TDP1 cell CPT inconclusive
Cc1ccc(N/N=C(/Sc2nnnn2-c2ccccc2)C(=O)c2ccccc2)cc1	KB-V1 cytotox 21µM, DT40 TDP1 no CPT inconclusive, TDP1 cell CPT 29µM
Cc1ccc(NCCC(=O)c2cccs2)cc1C	DT40 TDP1 no CPT 5.8µM, TDP1 cell CPT 4.6µM
COc1ccc(OC)c(Nc2ncnc3sc(-c4ccccc4)cc23)c1	DT40 TDP1 no CPT inconclusive, TDP1 cell CPT inconclusive
Cc1cccn2c(=O)c3cc(C(=O)NCc4ccco4)c(=N)n(CCc4ccccc4)c3nc12	KB-V1 cytotox inconclusive, DT40 TDP1 no CPT 14.6µM
CN(C)CCCNc1ncnc2oc(-c3ccccc3)c(-c3ccccc3)c12	KB-3-1 cytotox inconclusive, DT40 TDP1 no CPT inconclusive, TDP1 cell CPT inconclusive, HT1080NT lethal inconclusive, HT1080 IDH1KD tx 23µM
COc1ccc(Cn2nnnc2CN(Cc2cc3cc(C)ccc3[nH]c2=O)C2CCCC2)cc1	KB-V1 cytotox 16.4µM, DT40 TDP1 no CPT 11.2µM, TDP1 cell CPT 11.6µM
Cc1ccc(NCCC(=O)c2cccs2)cc1Cl	DT40 TDP1 no CPT 9.2µM, TDP1 cell CPT 7.3µM
CCCC(=O)N/C(N)=N/c1nc(C)c2ccccc2n1	KB-3-1 cytotox inconclusive, KB-V1 cytotox inconclusive, DT40 TDP1 no CPT 16µM, TDP1 cell CPT inconclusive
CCCCCNC(=O)C(c1cccc2ccccc12)n1c(=O)c(-c2ccccc2)nc2ccccc21 (stereo not given)	DT40 TDP1 no CPT 15µM, TDP1 cell CPT 13µM
CC(C)CN(CC(C)C)S(=O)(=O)c1ccc(C(=O)Nc2sc3c(c2C(N)=O)CCN(C(C)C)C3)cc1	KB-V1 cytotox inconclusive, DT40 TDP1 no CPT 9.2µM, TDP1 cell CPT 8.2µM (no result: HT1080NT lethal, HT1080 IDH1KD tx)
Cc1ccc2nc(SC(C(=O)c3ccccc3)c3ccccc3)nc(C)c2c1 (stereo not given)	KB-V1 cytotox inconclusive, DT40 TDP1 no CPT 15µM, TDP1 cell CPT inconclusive
CCN(CC)CCNC(=O)c1ccc2c(c1)NC(=O)C(CS(=O)(=O)Cc1ccc(F)cc1Cl)N2 (stereo not given)	DT40 TDP1 no CPT inconclusive, TDP1 cell CPT 18.4µM (no result: HT1080NT lethal, HT1080 IDH1KD tx)
O=C(COC(=O)c1cc([N+](=O)[O-])ccc1N1CCOCC1)Nc1ccccc1OC(F)F	KB-V1 cytotox inconclusive
CCn1cc(C(=O)N(C)Cc2ccccc2)c(=O)c2cc(S(=O)(=O)N3CCc4ccccc4C3)ccc21	DT40 TDP1 no CPT inconclusive, TDP1 cell CPT inconclusive (no result: HT1080NT lethal, HT1080 IDH1KD tx)
